Measured values published in PubChem BioAssay AID430 (Sanford-Burnham Center for Chemical Genomics, 2006).
Out of some 63,000 compounds screened, about 1,100 (1.7%) were called active. Cut-off read from the data, not from the text of the source: active = cytotoxicity above about 50%; inactive = the rest. For the sample, actives were picked, then their nearest neighbours and some compounds at random. Entries with a potency or affinity are not part of this list.

Experiment: cytotoxicity in HPDE-C7 cells, cell-based, fluorescence, HTS (AID 430);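 note: cells exposed to compound for 48 hours before viability readout; 0% = vehicle and 100% = reference cytotoxic drug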
Details: HPDE-C7 pancreatic duct cells viability, at 10 µM, stronger effect = higher value
In the case of `Cn1c(N2CCC(C(N)=O)CC2)nc2c1c(=O)n(Cc1ccc(Br)cc1)c(=O)n2C`, the cytotoxicity was 28.6% (inactive).
For `CC(=O)NC(c1ccco1)c1ccc2cccnc2c1O` (stereo not drawn), the cytotoxicity was 31.1% (inactive).
For `CSc1nc2nc(C)cc(-c3ccccc3)n2n1`, the cytotoxicity was -10.4% (inactive).
In the case of `CCOc1ccc(NC(=O)c2ccccc2NC(=O)CN2CCN(C(C)=O)CC2)cc1`, the cytotoxicity was -0.6% (inactive).
In the case of `CCOC(=O)C(C)Sc1nc(-c2cccs2)ccc1C#N` (stereo not drawn), the cytotoxicity was 59.2% (active).
With `COc1ccccc1-c1cc(C(F)(F)F)nc(S(=O)(=O)CCCC(=O)Nc2cc(C)on2)n1` the cytotoxicity was 38.2% (inactive).
For `Cc1cccc(S(=O)(=O)c2c(N)n(/N=C/c3cccnc3)c3nc4ccccc4nc23)c1`, the cytotoxicity was 28.2% (inactive).
In the case of `CCOc1cc2c(C#N)c(N3CCOCC3)nc(N)c2c(N)n1`, the cytotoxicity was 23% (inactive).
With `CCOC(=O)c1[nH]c2ccccc2c1NC(=O)CN1CCCCC1` the cytotoxicity was -4.1% (inactive).
With `CC1=C(C(=O)OC2CCCCCC2)C(c2ccc(C)o2)C2=C(CCCC2=O)N1` (stereo not drawn) the cytotoxicity was -13.9% (inactive).
With `N#Cc1c(-c2ccco2)nc(SCC(=O)Nc2cccc(Cl)c2)[nH]c1=O` the cytotoxicity was 19% (inactive).
For `CCOC(=O)Cc1c(C)c2ccc(N(CC)CC)cc2oc1=O`, the cytotoxicity was -17.8% (inactive).
For `CCOC(=O)c1sc(NC(C)=O)c(C(=O)OCC)c1C`, the cytotoxicity was 4.3% (inactive).
For `c1ccc(-c2cc(N3CCCCC3)ncn2)cc1`, the cytotoxicity was -3.8% (inactive).
With `O=C(CCN1CCc2ccccc21)c1ccc2c(c1)OCCO2` the cytotoxicity was 1.9% (inactive).
For `N#CC1=C(N)Oc2c(ccc3cccnc23)C1c1cccnc1` (stereo not drawn), the cytotoxicity was 62.4% (active).
With `Cc1[nH]c2ccc(-c3nnc(SCC(=O)N4CCCc5ccccc54)o3)cc2c1C` the cytotoxicity was -10.5% (inactive).
For `Cc1ccc(C(CC(=O)c2ccco2)SCCO)cc1` (stereo not drawn), the cytotoxicity was 99.5% (active).
In the case of `COc1ccc(CNC(=O)C2COc3ccccc3O2)c(OC)c1` (stereo not drawn), the cytotoxicity was -4.4% (inactive).
In the case of `Nc1nc(C(=O)N2CCOCC2)nn1S(=O)(=O)c1ccc(Cl)cc1`, the cytotoxicity was 2.7% (inactive).
For `CC(=O)NC(C)C(=O)OCC(=O)c1ccc(Cl)s1` (stereo not drawn), the cytotoxicity was -1.2% (inactive).
With `CNS(=O)(=O)c1ccc(NC(=O)C(CCSC)NC(N)=O)cc1` (stereo not drawn) the cytotoxicity was 0.9% (inactive).
In the case of `Cc1nc(CNS(=O)(=O)c2ccc3c(c2)CCCC3)cs1`, the cytotoxicity was -11.4% (inactive).
For `Cc1cccc(S(=O)(=O)C(C#N)c2nc3ccccc3nc2N2CC(C)OC(C)C2)c1` (stereo not drawn), the cytotoxicity was 7.1% (inactive).
In the case of `Cc1ccc(C(=O)NC(Cc2c[nH]c3ccccc23)C(=O)O)o1` (stereo not drawn), the cytotoxicity was -0.1% (inactive).
For `CCCCOC(=O)c1ccc(NC(C)=O)cc1`, the cytotoxicity was -11.4% (inactive).
For `COC(=O)CSc1ncnc2c1sc1nc(-c3ccco3)c3c(c12)CC(C)(C)OC3`, the cytotoxicity was 15% (inactive).
In the case of `c1ccc(-n2c(Sc3cnccn3)nnc2-c2cccs2)cc1`, the cytotoxicity was -0.3% (inactive).
For `O=C(CSc1ncnc2sc3c(c12)CCCCC3)NCc1ccco1`, the cytotoxicity was -22.5% (inactive).
In the case of `CC(C)(C)c1ccc(-c2nc(C#N)c(NCc3ccncc3)o2)cc1`, the cytotoxicity was 54.6% (active).
For `CCOC(=O)C1CCN(Cc2c(O)ccc3ccccc23)CC1`, the cytotoxicity was -5.8% (inactive).
For `COc1ccc(-n2c(SCC(=O)c3c(N)n(C)c(=O)n(C)c3=O)nc3ccccc32)cc1`, the cytotoxicity was 6.1% (inactive).
With `CCC(O)c1cc2c(cc1NC(=O)c1ccc(C)cc1)OCCO2` (stereo not drawn) the cytotoxicity was -1.6% (inactive).
In the case of `CCOC(=O)N1CCN(C(=O)CSc2nnc(COc3ccc(Cl)cc3)o2)CC1`, the cytotoxicity was -20.5% (inactive).
With `CCOCCCN1CC(C(=O)NCCc2ccccc2)CC1=O` (stereo not drawn) the cytotoxicity was -5.3% (inactive).
In the case of `CCOc1ccc(-n2cc(C(=O)N3CCN(C)CC3)c3cc(OC)c(OC)cc3c2=O)cc1`, the cytotoxicity was -7.2% (inactive).
With `Cc1ccccc1-c1noc(-c2cccs2)n1` the cytotoxicity was -7.3% (inactive).
With `O=S(=O)(NCCOc1ccc(F)cc1)c1ccc2c(c1)OCCO2` the cytotoxicity was -5.3% (inactive).
With `Fc1ccc(-c2ccc(-c3nn4c(-c5ccco5)nnc4s3)o2)cc1` the cytotoxicity was 73.5% (active).
In the case of `CCCCC(=O)Nc1nc(C)c(C(C)=O)s1`, the cytotoxicity was -0.6% (inactive).
With `COc1ccc(CC(=O)Nc2ccc(-c3noc(-c4cccc(OC)c4)n3)cc2)cc1` the cytotoxicity was 1% (inactive).
In the case of `COCc1nnc(NC(=O)c2ccc(S(=O)(=O)N(C)c3ccccc3)cc2)o1`, the cytotoxicity was 42.1% (inactive).
In the case of `COc1cc2c(cc1OC)C(/C(C#N)=N\O)=NC(C)(C)C2`, the cytotoxicity was 13% (inactive).
With `CCOc1ccc(S(=O)(=O)Nc2cc(OC)ccc2OC)cc1` the cytotoxicity was 73.1% (active).
For `Nc1nnc(-c2ccco2)s1`, the cytotoxicity was -4.3% (inactive).
With `O=C(CN1CCN(C(=O)c2ccco2)CC1)Nc1ccc2c(c1)OCCO2` the cytotoxicity was -13.8% (inactive).
With `CCOC(=O)CS(=O)(=O)c1ccc2ccccc2c1` the cytotoxicity was -10.2% (inactive).
In the case of `Cc1cc(C)c2ccc(N)nc2c1O`, the cytotoxicity was 111% (active).
In the case of `Cc1nc(SCc2c(F)cccc2Cl)c2c(=O)n(C)c(=O)n(C)c2n1`, the cytotoxicity was -26.2% (inactive).
With `Nc1cc(N)cc(-c2nc3ccccc3o2)c1` the cytotoxicity was 18.2% (inactive).
With `Cc1nc(-c2ccccc2)cc(N2CCCC2)n1` the cytotoxicity was -14.7% (inactive).
For `COc1ccccc1OCC(O)Cn1c(Br)nc2c1c(=O)[nH]c(=O)n2C` (stereo not drawn), the cytotoxicity was 2.9% (inactive).
For `CCCSC1=N/C(=C\C=C\c2ccco2)C(=O)S1`, the cytotoxicity was 61.6% (active).
For `CCCc1cc(C(=O)Cc2ccc(C(=O)OCC)o2)c(O)cc1O`, the cytotoxicity was 24% (inactive).
With `CCc1nnc(NC(=O)c2ccc(S(=O)(=O)N(CCOC)CCOC)cc2)o1` the cytotoxicity was -20.2% (inactive).
In the case of `Cc1nc2ccccc2nc1CSc1nncs1`, the cytotoxicity was 3.3% (inactive).
With `N#CC1=C(SCC(=O)NC23CC4CC(CC(C4)C2)C3)NC(=O)C(C#N)C12CCCCC2` (stereo not drawn) the cytotoxicity was 49.7% (inactive).
In the case of `COc1ccc2nc(NCc3ccccc3)[nH]c2c1`, the cytotoxicity was 39.1% (inactive).
For `c1ccc(COc2ccc(Nc3ncnc4nc[nH]c34)cc2)cc1`, the cytotoxicity was -3.8% (inactive).
With `O=C(Oc1ccc(Cl)c2cccnc12)N1CCOCC1` the cytotoxicity was 10.3% (inactive).
With `Fc1cccc(Cl)c1Cn1nnc(-c2ccc3c(c2)OCO3)n1` the cytotoxicity was -6.1% (inactive).
For `Cc1ccc(N2CCN(CCc3nc4cc(NS(C)(=O)=O)ccc4n3C)CC2)cc1`, the cytotoxicity was -22.1% (inactive).
With `COc1ccc(C(CC(=O)O)NC(=O)COc2ccccc2)cc1OC` (stereo not drawn) the cytotoxicity was -11.8% (inactive).
For `c1ccc(-c2nn3c(Cn4nnc5ccccc54)nnc3s2)nc1`, the cytotoxicity was -48.7% (inactive).
In the case of `CCCc1[nH]nc2c1C1(C(=O)N(C(C)C)c3ccccc31)C(C#N)=C(N)O2` (stereo not drawn), the cytotoxicity was -41.8% (inactive).
In the case of `Cc1cc(C)n(-c2ccc(C(=O)NC(C)C)cc2)n1`, the cytotoxicity was -1% (inactive).
In the case of `Cc1ccc(Nc2cc(C)nn2-c2nc(C)cc(=O)[nH]2)cc1`, the cytotoxicity was 102% (active).
In the case of `CCOc1ccc2nc(NCCO)[nH]c2c1`, the cytotoxicity was -2.1% (inactive).
In the case of `CCOC(=O)C(C)Oc1cccc2c(=O)n(CC(=O)N3CCc4ccccc43)ccc12` (stereo not drawn), the cytotoxicity was -7.3% (inactive).
With `Nc1c(C(=O)NC2CCCC2)sc2nc(-c3cccs3)ccc12` the cytotoxicity was 10.5% (inactive).
In the case of `N=c1c(S(=O)(=O)c2ccccc2)cc2c(=O)n3ccccc3nc2n1Cc1ccco1`, the cytotoxicity was -0.3% (inactive).
With `CN1CCN(C2=NC3(CCCC3)C(C#N)C(=O)N2)CC1` (stereo not drawn) the cytotoxicity was 23.5% (inactive).
In the case of `CCC(=O)Oc1ccc(-c2nc(-c3cccnc3)no2)cc1`, the cytotoxicity was -4.4% (inactive).
With `Cc1cc(NC(=O)c2cnn3c(C(F)F)cc(-c4ccccc4)nc23)no1` the cytotoxicity was -6.1% (inactive).
In the case of `Cc1cccc(NC(=O)Nc2ccc(C#N)cc2)n1`, the cytotoxicity was -0.1% (inactive).
In the case of `COc1ccc(Nc2nc(N)nc(CSc3n[nH]c(-c4ccccc4)n3)n2)cc1`, the cytotoxicity was -20.3% (inactive).
With `CCc1nnc(NC(=O)c2ccc(S(=O)(=O)N(CC)Cc3ccccc3)cc2)o1` the cytotoxicity was 35.7% (inactive).
With `Cc1cccc(NC2=NC3(CCCCC3)N=C(N)N2)c1C` the cytotoxicity was -3.7% (inactive).
With `COc1ccc2c3c(cccc13)OCC2=O` the cytotoxicity was 8.3% (inactive).
In the case of `COc1ccc(CNc2nc3c(c(=O)[nH]c(=O)n3C)n2Cc2ccccc2C)cc1`, the cytotoxicity was -5.5% (inactive).
For `COc1ccccc1C1c2c(oc3ccc(Cl)cc3c2=O)C(=O)N1c1cc(C)on1` (stereo not drawn), the cytotoxicity was -14.3% (inactive).
In the case of `CCOc1ccc(S(=O)(=O)Nc2cccc(Cl)c2)cc1`, the cytotoxicity was 57.6% (active).
For `Cc1cc(C)c(C#N)c(SCC(=O)CC(=O)OC(C)C)n1`, the cytotoxicity was 34.5% (inactive).
For `COc1ccc(-n2c3c(cc(C(=O)Nc4ccc5c(c4)C(=O)NC5=O)c2=O)C(=O)CCC3)cc1`, the cytotoxicity was 58.8% (active).
In the case of `CCOc1ccccc1N1CCN(Cc2cccc(OC)c2OC)CC1`, the cytotoxicity was -10.5% (inactive).
With `COc1cc(-c2nnc(-c3cccs3)o2)cc(OC)c1OC` the cytotoxicity was -21.3% (inactive).
In the case of `CCC(C)Nc1nc(-c2cccc(OC)c2O)nc2ccccc12` (stereo not drawn), the cytotoxicity was 107% (active).
In the case of `COC(=O)c1sc(NC(=O)Cc2cccs2)nc1C`, the cytotoxicity was -9.1% (inactive).
With `CN(C)CC(C(=O)c1ccccc1)c1ccccc1` (stereo not drawn) the cytotoxicity was 103% (active).
With `C=C(C)COc1ccc(-c2nc(N)nc(C)c2Oc2ccccc2OC)c(O)c1` the cytotoxicity was -1.3% (inactive).
With `Cn1c(N)c(C(=O)COC(=O)c2ccc3c(c2)OCCO3)c(=O)n(C)c1=O` the cytotoxicity was -1.5% (inactive).
For `c1csc(-c2nn[nH]n2)c1`, the cytotoxicity was -3.1% (inactive).
In the case of `Nc1ccc2c(c1)-c1ccccc1S(=O)(=O)N2`, the cytotoxicity was 14.6% (inactive).
With `CCC(=O)N1CCN(CCN=CC2=C(O)CC(C)(C)CC2=O)CC1` the cytotoxicity was 5.7% (inactive).
With `O=C(NCC1CCCO1)C1CCCN(S(=O)(=O)c2cccc3nsnc23)C1` (stereo not drawn) the cytotoxicity was -15% (inactive).
For `O=C(Cc1cccs1)Nc1nc(-c2ccccc2)cs1`, the cytotoxicity was -35.2% (inactive).
For `Cn1c(=O)[nH]c(=O)c2c1ncn2CCN1CCCCC1`, the cytotoxicity was -5.6% (inactive).
With `O=S(=O)(NCC1CCCO1)c1cccc2nsnc12` (stereo not drawn) the cytotoxicity was -2.4% (inactive).
